The panel holds about 83,000 compounds, 20% with a hit somewhere; the sample as a whole holds those more often.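 In brief: 96-well plates, 48 h treatment, single concentration, percent growth endpoint.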 Activity calls are given as the source filed them. How the source made its calls: active means growth percent below 10; inactive means the rest.

This experiment concerns MDA-MB-468 breast. Put plainly: NCI-60 one-dose screen, 48 h (100 = growth as untreated, 0 = no growth, -100 = all killed). Particulars: 10 µM unless noted.
Consider `COc1ccc(Nc2ncccc2NC(=O)c2cn(Cc3cccc(Oc4ccccc4)c3)nn2)cc1OC`, for which the growth was 55.6% (inactive). Consider `COc1ccc(-c2cc(/C=C3\C(=O)Nc4cc(Cl)ccc43)[nH]n2)cc1OC`, for which the growth is 65.5% (inactive).

On to `O=S(=O)(O)c1cccnc1`, for which the growth is 124% (inactive). In the case of `COc1ccc(NC(=O)c2ccc(Nc3ncnc4[nH]c(C)c(C)c34)cc2)cc1` it was 119% (inactive); in that of `CCOc1cc(Br)c(C(C)NC(=O)c2cccc(OC)c2)cc1OCC` (configuration not stated), 52.6% (inactive). The value for `CCN(CC)CCNc1ccc([N+](=O)[O-])c2sc3cc(Cl)ccc3c(=O)c12` was 92.6% (inactive); that for `C=C1CCC2C3(C)COC(c4ccccc4)OC3CCC2(C)C1C/C=C1/C(=O)OCC1O` (configuration not stated) was 30.6% (inactive); that for `COc1ccc(/C=C(\C#N)C(=O)N2c3ccccc3Sc3ccc(SC)cc32)cc1F` was 72.3% (inactive). Consider `CC(C)=CCc1ccc(O)c(=O)cc1C(C)C`, for which the growth is -24.2% (active). Regarding `Cc1ccc(CNc2ccc3nc(CCC4CCCCC4)[nH]c3c2)cc1`, the growth was -13.2% (active). Turning to `Cc1[nH]c(C(=O)Nc2ccc(S(=O)(=O)N3CCCCC3)cc2OCCOCCOCCOCCOCCOCCOCCOCCOCCOc2cc(S(=O)(=O)N3CCCCC3)ccc2NC(=O)c2[nH]c(C)c3c2CCCCC3=O)c2c1C(=O)CCCC2`, the growth is -11.1% (active). In the case of `O=C(CC(C(=O)c1ccccc1)N1CCN(Cc2ccccc2)CC1)c1ccccc1` (configuration not stated) it was 70.1% (inactive).

The values are drawn from PubChem BioAssay (NCI).
